# Laboratory results reported in PubChem BioAssay (NCATS).
# Results filed as inconclusive are left out. Entries that show only a call come without a potency. Values without a mark were called inactive. The source made the active and inactive calls. The call rests on the fitted dose curve; in most records, active means well fitted inhibition curve with a large enough effect; inconclusive means small, poorly fitted or top-dose-only effect, or effect the other way; inactive means flat fitted curve, though single readings scatter.
# Biological target: ATP-dependent 6-phosphofructokinase (Trypanosoma brucei brucei) (UniProt O15648)
# Test: qHTS Validation Assay to Find Inhibitors of T. brucei phosphofructokinase (AID 485368)
# Details: T. brucei PFK enzyme assay, qHTS 7-point titration; series mostly up to 57.5 µM; activity change, negative = inhibition: at the top concentration
# Description: NIH Molecular Libraries Probe Production Network [MLPCN]
# NIH Chemical Genomics Center [NCGC]
# PI Name: Malcolm Walkinshaw, University of Edinburgh
# Various species of the protozoan family Trypanosomatidae are responsible for a range of serious human diseases in tropical and subtropical areas of the world. […] Many of the disorders caused by trypanosomatids are fatal if left untreated, but most currently used drugs are inefficient and toxic.
# Oxidative metabolism involving the mitochondrial tricarboxylic acid cycle and oxidative phosphorylation are repressed in these parasites, and recent RNA interference (RNAi) experiments have shown that even partial depletion of certain individual glycolytic enzymes can lead to the death of cultured parasites. One such glycolytic enzyme, phosphofructokinase (PFK), catalyzes the formation of fructose-1,6-bisphosphate (F1,6BP) and ADP from fructose-6-phosphate (F6P) and ATP, and in many metabolic circumstances makes an important contribution to the control of flux through the glycolytic pathway. As a specific glycolytic target, PFK is particularly attractive as it catalyzes the first irreversible step in glycolysis, and structural and kinetic studies have shown very substantial and essential differences from corresponding host enzymes, allowing for the discovery of parasite-selective inhibitors.
# The goal of this screen is to find small-molecule inhibitors of T. brucei PFK using a biochemical assay that measures PFK activity as a function of ADP production. A luminescence-based assay for T. brucei PFK activity has been developed which uses luciferase to detect production of ADP. Traditional luciferase-based nucleotide detection reagents rely on ATP production as a direct substrate for the luciferase reaction; however, PFK catalyzes the transfer of a phosphate from ATP to F6P, resulting in the net depletion of ATP. To directly measure the ADP product of the PFK reaction, we used the ADP-Glo detection kit (Promega), which utilizes two separate reactions to 1) deplete all remaining uncatalyzed ATP and 2) convert all remaining ADP to ATP, which is then detected through a traditional luciferase-coupled reaction. Compounds were screened as a concentration-titration series that ranged from 57 uM to 0.7 nM.
# NCGC Assay Protocol Summary:
# Substrate buffer was dispensed into white, solid 1536-well plates at 3uL/well in 0.1M triethanolamine (TEA) buffer, pH 8.0, containing final concentrations of 5 mM MgCl2, 0.01% Tween20, 0.5 mM fructose-6-phosphate (F6P) and 0.1mM ATP. Then, 23 nL of compounds or DMSO were delivered to each well using a pin tool. One uL T. brucei PFK (0.1M TEA, 0.01% Tween20, 0.1% bovine serum albumin (BSA) and 1.25nM PFK, final concentrations) was then dispensed, and plates were incubated at room temperature for 45 min. The luminescent detection reagent, ADP-Glo (Promega), was then added in two steps: the first reagent, ADP-Glo (which converts remaining uncatalyzed ATP), was added at 2.5uL/well and incubated for ten minutes at room temperature, and the second component, Kinase Detection reagent (which converts ADP to ATP as a substrate for luciferase-based luminescence), was added immediately after at 5uL/well, followed by one final ten minute room temperature incubation. The plates were measured on a ViewLux plate reader for luminescent signal using a clear filter with a one second exposure. The %Activity was determined from the corrected luminescence values. As no specific T. brucei PFK inhibitors have been identified in the literature, 1x (1.25nM) and 0x PFK enzyme controls (untreated) were included to normalize %Activity of identified inhibitors; 0x enzyme values corresponded to 100%Activity (full inhibition), while 1x PFK enzyme values were used to normalize 0%Activity (no inhibition).
# Concentration-response curves were fitted to the signals arising from the resulting luminescence. […]
# Potency means the concentration at half of the fitted maximal effect.
# ATP-dependent 6-phosphofructokinase (Trypanosoma brucei brucei), sequence (O15648 whole entry, looked up): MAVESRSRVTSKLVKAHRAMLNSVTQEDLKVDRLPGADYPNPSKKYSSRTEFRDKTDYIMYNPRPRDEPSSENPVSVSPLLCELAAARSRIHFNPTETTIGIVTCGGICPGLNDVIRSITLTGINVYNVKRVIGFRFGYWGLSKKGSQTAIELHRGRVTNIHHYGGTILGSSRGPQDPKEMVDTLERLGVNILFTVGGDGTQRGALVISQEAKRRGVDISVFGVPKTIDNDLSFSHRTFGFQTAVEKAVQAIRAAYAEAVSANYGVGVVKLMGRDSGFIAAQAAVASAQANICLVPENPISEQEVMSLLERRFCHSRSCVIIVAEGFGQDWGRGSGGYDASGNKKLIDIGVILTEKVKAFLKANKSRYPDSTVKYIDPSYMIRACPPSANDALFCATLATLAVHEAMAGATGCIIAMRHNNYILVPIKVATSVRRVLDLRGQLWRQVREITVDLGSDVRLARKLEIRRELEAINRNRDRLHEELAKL
SMILES,outcome,"activity change, negative = inhibition [%]",Potency
CCCN1CCC[C@@H]2Cc3nc(N)ncc3C[C@H]21,inactive,,
CN1C[C@H](CNC(=O)OCc2ccccc2)C[C@@H]2c3cccc4c3c(cn4C)C[C@H]21,,17.1,
CC[C@@H](CO)NC(=O)[C@@H]1C=C2c3cccc4c3c(cn4C)C[C@H]2N(C)C1,,14.8,
CC(=O)[C@H]1CC[C@H]2[C@@H]3CC[C@H]4C[C@H](O)CC[C@]4(C)[C@H]3C(=O)C[C@]12C,inactive,,
CC(=O)[C@H]1CC[C@H]2[C@@H]3CC[C@H]4C[C@](C)(O)CC[C@]4(C)[C@H]3CC[C@]12C,inactive,,
CNCC(O)c1ccc(O)cc1 (stereo not drawn),inactive,,
CCCN1CCC[C@@H]2Cc3[nH]ncc3C[C@H]21,inactive,,
O=c1[nH]c2ccccc2n1C1CCN(CCCC(c2ccc(F)cc2)c2ccc(F)cc2)CC1,inactive,,
NN=C(N)N,,,inactive
COc1ccc(C(CN(C)C)C2(O)CCCCC2)cc1 (stereo not drawn),,,5.36 µM (active)
Cc1cccc(C)c1NC(=O)CN1CCCC1=O,inactive,,
C[C@@H]1O[C@@H](O[C@H]2C[C@@H](O)[C@]3(CO)[C@H]4[C@H](O)C[C@]5(C)[C@@H](C6=CC(=O)OC6)CC[C@]5(O)[C@@H]4CC[C@]3(O)C2)[C@H](O)[C@H](O)[C@H]1O,inactive,,
Fc1ccc(C(OCCN2CCN(CCCc3ccccc3)CC2)c2ccc(F)cc2)cc1,inactive,,
O=C1NCN(c2ccccc2)C12CCN(CC1COc3ccccc3O1)CC2 (stereo not drawn),inactive,,
Cc1ncc(CNC(=O)N(CCCl)N=O)c(N)n1,inactive,,
COC[C@H]1OC(=O)c2coc3c2[C@@]1(C)C1=C(C3=O)C2CCC(=O)[C@@]2(C)C[C@H]1OC(C)=O (stereo partly drawn),inactive,,
c1ccc(C2CC2)c(OCC2=NCCN2)c1,inactive,,
O=c1c(O)c(-c2ccc(O)c(O)c2)oc2cc(O)cc(O)c12,,,6.75 µM (active)
CC(O)(CS(=O)(=O)c1ccc(F)cc1)C(=O)Nc1ccc(C#N)c(C(F)(F)F)c1 (stereo not drawn),,17,
CCC1(C2=NCCN2)Cc2ccccc2O1 (stereo not drawn),inactive,,
Cc1cccc(C)c1NC1=NCCCS1,inactive,,
CNCCC(Oc1ccc(C(F)(F)F)cc1)c1ccccc1 (stereo not drawn),,-2.89,
CC(CCc1ccccc1)NC(C)C(O)c1ccc(O)cc1 (stereo not drawn),inactive,,
